# Reference: PubChem BioAssay AID2314 (National Center for Advancing Translational Sciences (NCATS), 2010)
# In all, about 300,000 compounds went through this assay and about 37,000 (12%) were called active. The sample holds actives, similar compounds and a random draw of the others, so the mix is not that of the screen. No stated cut-off is given here; in the data, active means max response mostly above about 13% (no sharp cut-off); inactive means mostly below about 14%.
# Experiment: Cycloheximide Counterscreen for Small Molecule Inhibitors of Shiga Toxin; further: read at 38.3 µM for the half of the compounds with a filed dose; 0% is about no effect
# Conditions: cell reporter, cycloheximide protein synthesis inhibition counterscreen; hits give high values
row,Compound,max response
1,Cn1cnnc1SCc1nnc(-c2ccccc2Br)o1,24% (active)
2,O=C(Nc1ccc(-c2cscn2)cc1)C1CCCN(Cc2ccc(CO)o2)C1 (configuration not stated),10.2% (inactive)
3,COC(=O)c1ccc(C2C3=C(Nc4nnnn42)c2ccccc2OC3)cc1 (configuration not stated),17.4% (active)
4,COc1ccc(Cc2n[nH]c(=S)n2NC(=O)Nc2ccc(C)cc2)cc1,37.1% (active)
5,O=C(Nc1ccccc1)O/N=C1\CCCCC1c1ccc([N+](=O)[O-])cc1[N+](=O)[O-] (configuration not stated),-0.778% (inactive)
6,Cc1ccccc1OCC(=O)NCC(=O)OCC(=O)c1ccc2ccccc2c1,1.31% (inactive)
7,Cc1ccc(NC(=O)CSc2cccc3cccnc23)c(C)c1,21% (inactive)
8,CCN(CC)S(=O)(=O)c1ccc(N2CC(C(=O)NCc3cccnc3)CC2=O)cc1 (configuration not stated),-8.09% (inactive)
9,CCNC(=S)N(CCN(CC)CC)Cc1cc2cc3c(cc2[nH]c1=O)OCO3,-2.69% (inactive)
10,NS(=O)(=O)c1ccc(CCNC(=O)c2ccc([N+](=O)[O-])cc2[N+](=O)[O-])cc1,-3.47% (inactive)
11,COC(=O)c1ccc(COc2ccc(C#N)cc2)o1,0.875% (inactive)
12,Cc1cc(C(=O)Nc2c(C)nn(Cc3ccccc3)c2C)on1,-4.11% (inactive)
13,CCOC(=O)c1c(C)n(C)c2ccc(OC)c(NS(=O)(=O)CC)c12,3.73% (inactive)
14,COc1ccc(C)cc1N(CC(=O)NC(C)c1ccccc1)S(C)(=O)=O (configuration not stated),5.61% (inactive)
15,C=CCNc1nc(N)c([N+](=O)[O-])c(NC2CCCCC2)n1,-4.11% (inactive)
16,O=C1/C(=C\c2ccccc2Cl)SC(=S)N1CCC(=O)N1CCCc2ccccc21,-2.48% (inactive)
17,COc1ccc(CNc2cc(C)cc(C)c2)cc1OC,-1.54% (inactive)
18,COCCNc1cc(-c2ccccc2)nc2cc(-c3cccc(F)c3)nn12,-0.87% (inactive)
19,O=c1cc(-c2ccc(O)cc2)oc2c([C@@H]3O[C@H](CO)[C@@H](O)[C@H](O)[C@H]3O)c(O)cc(O)c12,-8.35% (inactive)
20,Cc1ccc(C(=O)N/C(=C/c2ccc(-c3cccc([N+](=O)[O-])c3)o2)C(=O)NCCCN(C)C)cc1,-1.07% (inactive)
21,COc1ccccc1NC(=O)c1ccc2nc(N3C(=O)CCC3=O)sc2c1,7.91% (inactive)
22,Cc1ccc(Cn2c(SCC(=O)N/N=C/c3ccccc3OCC(=O)O)nc3ccccc32)cc1,3.56% (inactive)
23,O=C(Nc1ncc2c(n1)CC(c1ccco1)CC2=O)c1ccc(Cl)cc1 (configuration not stated),-2.44% (inactive)
24,CC1CCN(C(=S)NC2CC3CCC2C3)CC1 (configuration not stated),-2.5% (inactive)
25,CC(=O)Nc1ccc(NC(=O)CC2CCCC2)cc1,20.7% (active)

row,Compound,max response
1,Cc1ccc(F)cc1NC(=O)c1cccc(N(C)C)c1,28.9% (active)
2,NS(=O)(=O)c1ccc(-c2ccc(/C=C3\SC(=O)NC3=O)o2)cc1,-2.44% (inactive)
3,COc1ccc(CCNC(=O)CN2C(=O)COc3ccc(S(=O)(=O)N4CCCC4)cc32)cc1OC,-2.34% (inactive)
4,O=C(NCC1CCCO1)c1cc(-c2ccccc2)nc2ccccc12 (configuration not stated),9.86% (inactive)
5,Nc1ccc(S(=O)(=O)Nc2nccc(/C=C/c3ccc(Br)s3)n2)cc1,0.595% (inactive)
6,Cc1cc(/C=C2/SC(=O)N(CC(=O)N3CCCC3)C2=O)ccc1N1CCOCC1,12.3% (inactive)
7,CCOc1ccc(C(=O)NC(=S)Nc2ccc(NC(=O)C(C)C)cc2)cc1[N+](=O)[O-],-1.26% (inactive)
8,O=C(Nc1ccc(Cl)cn1)c1cnn2cccnc12,58.9% (active)
9,O=C(N/N=C/c1ccoc1)c1ccc(Cl)cc1Cl,28.2% (active)
10,C/C(=N\Nc1ccc(S(N)(=O)=O)cc1[N+](=O)[O-])c1cccs1,-5.09% (inactive)
11,CC(=O)C1=C(C)NC(=O)NC1c1ccc2c(c1)OCO2 (configuration not stated),0.903% (inactive)
12,CCn1c(/C=C/c2ccc([N+](=O)[O-])o2)nc2ccccc2c1=O,-4.66% (inactive)
13,O=C(CSc1ccc(-c2cccs2)nn1)Nc1ccccc1F,16.1% (inactive)
14,CCOc1cccc(NC(=O)Cn2nc(-c3ccc4c(c3)OCCO4)ccc2=O)c1,-1.26% (inactive)
15,Cc1cc(/C=C2/SC(=O)N(CC(=O)N3CCCC3)C2=O)c(C)n1C,-2.09% (inactive)
16,Cc1cc(C)cc(NC(=O)NC2CCCCCCC2)c1,17.4% (active)
17,CC(=O)NNC1=Nc2ccccc2N(C)C(C)C1 (configuration not stated),-2.23% (inactive)
18,COc1ccc(C(C)NC(=O)C2CCCC2)cc1 (configuration not stated),-0.457% (inactive)
19,NS(=O)(=O)c1ccc(CNC(=O)c2cccc(Oc3ccccc3)c2)cc1,1.56% (inactive)
20,Cc1ccc(-n2c(C)cc(C(=O)CN3C(=O)C(=O)N(C4CCCC4)C3=O)c2C)cc1,-1.52% (inactive)
21,Cc1cc(C)n(-c2ccc(NC(=O)C3CCCCN3C(=O)c3cccs3)cc2)n1 (configuration not stated),7.2% (inactive)
22,N=c1n(CCc2ccccc2)c2ccccc2n1Cc1ccccc1F,-8.79% (inactive)
23,COc1ccc(OC)c(NC(=O)Cc2cccs2)c1,5.9% (inactive)
24,COc1ccc(CCN2C(=O)CC(N3CCC(C(N)=O)CC3)C2=O)cc1OC (configuration not stated),3.18% (inactive)
25,Cc1sc2nc(SCCO)n(-c3ccccc3)c(=O)c2c1C,1.18% (inactive)

row,Compound,max response
1,Cc1c(C)c2c(OCC(=O)N[C@@H](C(=O)O)c3ccccc3)cc3c(c2oc1=O)CCC(C)(C)O3,0.453% (inactive)
2,COc1ccc(/C=C/c2noc(-c3ccccc3OC(C)=O)n2)cc1,19% (active)
3,Cc1ccc(NC(=O)C2CCN(S(=O)(=O)c3ccc4c(c3)NC(=O)CO4)CC2)cc1C,1.16% (inactive)
4,C=CCn1c(Oc2ccc(C(=O)OC)cc2)nc2c1c(=O)n(C)c(=O)n2C,-5.23% (inactive)
5,CCCc1cc(=O)[nH]c(SCC(=O)Nc2sc3c(c2C#N)CCCC3)n1,-1.28% (inactive)
6,O=C(CCl)N(Cc1cccc([N+](=O)[O-])c1)c1cccc(Cl)c1,-0.93% (inactive)
7,C=CCSc1nnc(NC(=O)c2ccc(NC(C)=O)cc2)s1,14.5% (active)
8,Cc1ccc(NC(=O)CCN2C(=O)c3ccccc3C2=O)cc1C,-2.39% (inactive)
9,COc1ccc(CC(=O)NC(C)CCc2ccccc2)cc1 (configuration not stated),-0.862% (inactive)
10,COc1ccc(C(=O)OCC(=O)NCC2CCCO2)cc1[N+](=O)[O-] (configuration not stated),0.371% (inactive)
11,Nc1nonc1-c1noc(-c2ccc(Br)o2)n1,1.8% (inactive)
12,CC(C)CNc1ncnc2c1cnn2Cc1ccc(Cl)cc1,-1.18% (inactive)
13,Cc1cccc(OCC(=O)NCCNC(=O)c2cccnc2)c1,-6.99% (inactive)
14,O=C(O)CCc1nc2cc(Cl)ccc2n(Cc2ccccc2)c1=O,-1.53% (inactive)
15,N#Cc1ccc(CSc2ncccn2)cc1,19.6% (active)
16,O=C(O)c1ccc2c(=O)n3c(nc2c1)/C(=C/c1ccc(Cl)c([N+](=O)[O-])c1)CC3,-1.06% (inactive)
17,COc1ccc(N(C(=O)c2snc(C(N)=O)c2N)C(C(=O)NC2CCCC2)c2ccco2)cc1OC (configuration not stated),-2.38% (inactive)
18,Cc1ccccc1NCC(=O)N/N=C\c1ccc([N+](=O)[O-])s1,25.2% (inactive)
19,COc1ccc(C(=O)NC2CCN(C(=S)Nc3ccccc3)CC2)cc1,-4.48% (inactive)
20,Cc1cc(NC(=O)COC(=O)c2ccc(F)c(S(=O)(=O)N3CCOCC3)c2)no1,-2.52% (inactive)
21,Cc1cccc(CSc2nnc(C)c(=O)n2N)c1,-1.39% (inactive)
22,O=C(CCN1CCN(C/C=C/c2ccccc2)CC1)Nc1ccccc1Cl,-2.77% (inactive)
23,COc1ccc2ccccc2c1CNc1nnnn1C,-2.6% (inactive)
24,Cn1ncc2c(N3CCCCC3)nc(NCCCO)nc21,-5.17% (inactive)
25,CCOC(=O)CSc1nc(N2CCOCC2)c2c(c1C#N)CC(C(C)C)OC2 (configuration not stated),-2.94% (inactive)

row,Compound,max response
1,CCCCNc1ccc(C(=O)Nc2cccc(C)n2)cc1[N+](=O)[O-],12.7% (active)
2,CCCn1nnnc1NCc1ccc(CC)cc1,15.5% (inactive)
3,CCCNC(=O)COc1coc(CN2CCN(Cc3ccccc3)CC2)cc1=O,-5.17% (inactive)
4,CCOC(=O)C1=C(CSc2nnnn2C)N(C)C(=O)NC1c1ccccc1 (configuration not stated),-4.86% (inactive)
5,CCOc1ccc(-n2c(SCC(=O)OC)nc3sc4c(c3c2=O)CCN(C)C4)cc1,-9.49% (inactive)
6,COc1ccc(NS(=O)(=O)c2ccc(NC(=O)c3ccc(N(C)S(C)(=O)=O)cc3)cc2)cc1,-6.86% (inactive)
7,COc1ccccc1OCCOc1ccc(/C=C2\C(=N)N3N=C(C)SC3=NC2=O)cc1,-1.22% (inactive)
8,CC(=O)Oc1c(C(=O)c2nnc(C)o2)c(=O)n(Cc2ccccc2)c2ccccc12,-0.619% (inactive)
9,COc1cc(SC)ccc1C(=O)NCCOc1ccccc1Cl,57.7% (active)
10,Cc1c(CCO)c(=O)[nH]n1C(=O)c1c(F)cccc1F,17% (inactive)
11,COc1ccc(-c2nc(CN3CCN(c4ncccn4)CC3)c(C)o2)cc1C,-2.33% (inactive)
12,CN(C(=O)COc1ccccc1)c1nnc(-c2ccncc2)s1,-3.07% (inactive)
13,O=C(C[n+]1ccc2c(c1)nnn2-c1ccccc1)c1ccc(Cl)cc1,6.33% (inactive)
14,O=C(c1ccc(F)cc1)c1c[nH]c(C(=O)NCc2cccnc2)c1,0.811% (inactive)
15,COc1ccc2ccccc2c1CNCc1ccccn1,20.7% (active)
16,Cc1ccc(OCCCCc2c(C)n[nH]c2C)cc1,7.68% (inactive)
17,COc1ccc(S(=O)(=O)NCCc2c[nH]c3ccccc23)cc1OC,2.61% (inactive)
18,Cc1ccc(-n2c(C)cc(/C=N\NC(=O)CC(=O)NC(C)C)c2C)cc1,-4.19% (inactive)
19,Cc1c(Cl)cnc(NC(=O)COC(=O)c2ccc(S(=O)(=O)NCc3ccco3)cc2)c1Cl,-0.376% (inactive)
20,CC(=O)N1CCC(C(=O)OCc2ccc(Cl)cc2)(c2ccccc2)CC1,1.9% (inactive)
21,CCCn1c(SCC(=O)c2ccc3c(c2)OCCO3)nnc1C(C)C,15.2% (active)
22,Cc1ccc(C(=O)N/C(=C/c2ccco2)C(=O)NCCc2c[nH]c3ccccc23)cc1C,15.8% (active)
